Shown are actives, neighbours in structure and some others; about 7.4% of the full set was active somewhere.
KinaseGlo FLuc – blocks Kinase-Glo luciferase, a counter-screen artifact; Potency, µM (titrated, usually from 38.3 µM), for the others: top-dose activity change, negative = inhibition, usual class: inhibitors; 0.28% of 200,000 active; Kinase-Glo luciferase, ATP luminescence, 8 min; Q27757; AID 1379; note: % is set by controls: 0 for no effect and ±100 for the full control effect; nearly all actives have a fitted effect of over 60% in size
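Kinase-Glo luciferase light output from ATP and luciferin was measured with 10 uM ATP, within the enzyme's linear range. Buffer: 50 mM imidazole pH 7.2, 50 mM KCl, 7 mM MgCl2, 0.01% Tween 20, 0.05% BSA; luminescence read after 8 min at ambient temperature.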
NPC1 promoter act – activates the NPC1 promoter; Potency, µM (titrated, usually from 9.22 µM), for the others: at the top dose activation, most hits filed as activators; Huh7 NPC1 promoter luciferase reporter, 24 h; 2.4% of 320,000 active; note: % of control where 0% means no effect; nearly all actives have a fitted effect of over 60% in size
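Stably transfected Huh7 (NPC1 promoter→luciferase), 1500 cells/well in Opti-MEM + 10% FBS, 2 h settle, then compound 24 h at 37 °C. Luminescence after 10 min with Amplite reagent.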
Rab9 promoter act – activators of Rab9 promoter | Huh7 Rab9 promoter-luciferase reporter, luminescence, 24 h | Potency, µM (highest dose often 9.22 µM), for inactives: at the top dose activation, negative = inhibition, usual class: activators | 2.8% of 320,000 active; note: % of control where 0% means no effect; nearly all actives have a fitted effect of over 60% in size
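Steps: seed 1500 Huh7 Rab9-luc cells per well, rest 2 h at 37 °C; add compound in DMSO; incubate 24 h; add luciferase reagent, 10 min ambient; read luminescence.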
FLuc counter – counter-screen for miR-21 project: firefly luciferase inhibitors or activators. purified FLuc, Km substrates, luminescence inhibition. Potency, µM (doses to about 57.5 µM), for inactives: top-dose activity change, negative = inhibition, actives largely listed as inhibitors. 6.9% of 360,000 active. AID 588342;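 note: plate controls were vehicle for no effect and reference inhibitor for full effect; nearly all actives have a fitted effect of over 55% in size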
Target sequence (P08659 whole entry, looked up): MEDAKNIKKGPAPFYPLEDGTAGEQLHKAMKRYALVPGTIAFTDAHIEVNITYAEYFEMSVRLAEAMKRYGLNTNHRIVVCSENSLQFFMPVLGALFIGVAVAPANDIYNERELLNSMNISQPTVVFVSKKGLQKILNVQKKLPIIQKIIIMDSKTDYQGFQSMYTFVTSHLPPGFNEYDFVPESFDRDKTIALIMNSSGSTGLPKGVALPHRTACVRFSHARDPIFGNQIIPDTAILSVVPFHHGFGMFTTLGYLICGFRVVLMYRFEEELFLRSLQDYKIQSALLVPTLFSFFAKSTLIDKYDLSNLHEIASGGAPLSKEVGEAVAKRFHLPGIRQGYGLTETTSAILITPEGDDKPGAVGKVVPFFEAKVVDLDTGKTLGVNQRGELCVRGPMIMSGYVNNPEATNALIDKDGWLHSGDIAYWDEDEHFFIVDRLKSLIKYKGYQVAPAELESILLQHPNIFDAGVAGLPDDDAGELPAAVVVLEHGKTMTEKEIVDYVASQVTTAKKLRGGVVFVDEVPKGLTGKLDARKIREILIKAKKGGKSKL
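Purified P. pyralis luciferase (10nM final) with 10uM D-luciferin and 10uM ATP (Km levels) in 50mM Tris acetate pH 7.5, 10mM Mg acetate, 0.01% Tween-20, 0.05% BSA; qHTS 6-point titration, ~60 µM downward; luminescence read.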
ELG1 genotoxic – induces genotoxicity in HEK293T cells with luciferase-tagged ELG1 | HEK293T ELG1-luciferase reporter, luminescence, 16 h | Potency, µM (series often up to 46 µM), inactives show at the highest dose activity change, positive = activation, hits mostly activators | 1.3% of 330,000 active | AID 504466; note: % of control where 0% means no effect; nearly all actives have a fitted effect of over 60% in size
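16 hr compound incubation (37 °C, 5% CO2) of HEK293T cells carrying luciferase-tagged ELG1; luciferase then measured by ONE-Glo luminescence after 30 min at RT.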
SMN2 splice enh – SMN2 splice variant enhancement; HEK293 SMN2-luciferase splicing reporter, luminescence, 30-36 h; Potency, µM (highest dose often 46.1 µM), for the others: top-dose activity change, positive = activation, hits mostly activators; 2.8% of 210,000 active; note: % of control where 0% means no effect; nearly all actives have a fitted effect of over 55% in size
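HEK293 cells carry an SMN2 minigene-luciferase reporter in which exon 7 inclusion puts luciferase in frame. Cells were seeded at 2000 cells/well, attached for 10-12 hours, then exposed to compounds for 30-36 hours at 37C before ONE-Glo luminescence.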
Starred values were filed as active, the others as inactive; u = inconclusive; x = no result shown; [ ] = another dose, or the depositor's remark. Calls come from the whole dose curve; as a rule, active = well fitted curve in the direction sought with a large enough effect; inconclusive = small, poorly fitted or top-dose-only effect, or another doubt; inactive = no such curve, though single readings can be large; an effect the other way counts as inactive or inconclusive. Potency is the fitted concentration of half-maximal effect.

SMILES	KinaseGlo FLuc	NPC1 promoter act	Rab9 promoter act	FLuc counter	ELG1 genotoxic	SMN2 splice enh
Cc1ccccc1-c1nc(Cc2ccc(Cl)cc2)no1	2%	14%	2%	u	23µM*	24%
CCN1C(=O)c2ccccc2S(=O)(=O)c2ccc(C(=O)NCc3ccccc3)cc21	x	x	x	-2%	x	23%
COc1ccc(-n2cc(CN(C)CCO)c(-c3cccc(F)c3)n2)cc1	u	0.45µM*	0.63µM*	2.1µM*	u	x
CCCC(=O)Nc1ccc2nn(-c3ccc(OC)cc3)nc2c1	x	u	2µM*	5.4µM*	u	x
CCC(=O)Nc1cc(C(=O)OCC(=O)c2ccccc2Cl)ccc1C	-4%	u	3.5µM*	8.5µM*	u	x
CCCc1cc(COC)c(C#N)c(=O)[nH]1	-6%[7.66 µM]	x	x	x	x	-12%[9.22 µM]
Cc1cccc(NS(=O)(=O)c2c(C)nc3sccn3c2=O)c1C	x	x	x	-6%	x	x
O=C(Nc1cccc(-c2nc3cccnc3s2)c1)c1ccco1	-2%	16%	8%	11µM*	1%	-1%
CCc1ccc(NC(=O)c2cnn(-c3ccccc3)c2C)cc1	-8%	0.5µM*	0.56µM*	0.67µM*	u	5.6µM*
COc1cccc(/C=C2\SC(N3CCC(C)CC3)=NC2=O)c1OC	x	12%	4%	17µM*	9%	x
COc1cc(OC)c(NC(=O)Nc2ccc3c(c2)N(C)C(=O)c2ccccc2S3)cc1Cl	x	x	x	-12%	x	x
C=CCNc1nc(-c2ccc([N+](=O)[O-])cc2)cs1	-3%	u	3.5µM*	3µM*	21µM*	u
CC(=O)c1ccc(NS(=O)(=O)c2ccc(N/C=C/C(=O)c3ccc(F)cc3)cc2)cc1	x	5%	7%	u	1%	x
CCSc1nnc(-c2c[nH]c3ccccc23)o1	x	3.2µM*	4µM*	19µM*	u	x
Cc1ccnc(NC(=S)NC(=O)/C=C/c2ccco2)c1	0%	u	u	7.6µM*	9.2µM*	u
O=C(NCCO)c1ccc2nc(-c3ccco3)c(-c3ccco3)nc2c1	-1%	1%	18%	15µM*	-9%	2%
COC(=O)c1ccc(OC(=O)c2ccccn2)cc1	-15%	1%	-6%	11µM*	-5%	28%
COc1ccc(Nc2nc(-c3cccs3)cs2)cc1	-7%	2.5µM*	2µM*	0.67µM*	1.5µM*	10µM*
CCCCNC(=O)Nc1ccccc1C(=O)NCCC	-1%	-4%	0%	-15%	0%	4%
CC1CCC(Nc2nc3c(-c4cccc(C(F)(F)F)c4)nnn3c3ccccc23)CC1 (stereo not given)	x	x	x	2%	x	-38%
Cc1ccc(C(=O)COC(=O)COc2ccccc2[N+](=O)[O-])s1	x	0%	1%	-17%	0%	x
Cc1ccc(/C=C/C(=O)Nc2cccc3cccnc23)o1	-3%	-2%	7%	17µM*	1%	7%
O=C(O)c1cccc(Nc2ncnc3sccc23)c1	-7%	28%	15%	7.6µM*	-1%	4%
O=C(NCCc1csc(-c2ccc(F)cc2)n1)C(=O)Nc1ccc(Cl)cc1	x	x	x	-2%	x	x
Cc1ccc(Cl)cc1N1CCN(CCCNC(=O)C2COc3ccccc3C2)CC1 (stereo not given)	x	x	x	-7%	x	x
SMILES	KinaseGlo FLuc	NPC1 promoter act	Rab9 promoter act	FLuc counter	ELG1 genotoxic	SMN2 splice enh
NC(=O)c1ccc(NC(=O)c2ccc3c(c2)OCO3)cc1	-5%	1.3µM*	1.6µM*	4.8µM*	18µM*	13µM*
COc1ccc2nc(N3C(=O)CC(Cc4ccc(C)cc4)C3=O)sc2c1 (stereo not given)	3%	0%	-2%	u	-1%	-7%
Fc1ccc(NCc2cccnc2)cc1F	0%	-2%	3%	1%	4%	-4%
O=C(O)c1ccc(OCc2ccccc2)c(Cl)c1	-4%[7.66 µM]	x	x	x	x	-6%[9.22 µM]
O=C(Nc1ccc(F)c(Cl)c1)N1CC=C(c2c[nH]c3ccccc23)CC1	x	x	x	-12%	x	x
Cc1ccc(Cl)cc1NC(=O)c1ccc(NC(=O)N2CCSc3ncccc32)cc1	x	x	x	-11%	x	x
CCC(=O)Nc1cccc(SC)c1	0%	0%	-9%	-4%	0%	-3%
O=C(/C=C/c1ccc(Cl)c(Cl)c1)N1CCc2ccccc21	0%	3.2µM*	2.8µM*	u	u	7.1µM*
O=c1c2oc3ccccc3c2n(Cc2cccc(F)c2)c(=O)n1Cc1ccco1	x	x	x	-6%	x	x

Source: PubChem (National Center for Advancing Translational Sciences (NCATS))
